Records with an inconclusive call do not appear. A call without a number means that no potency is given here. Calls of active or inactive are those of the source. Calls come from the whole dose curve; as a rule, active = well fitted inhibition curve with a large enough effect; inconclusive = small, poorly fitted or top-dose-only effect; inactive = flat fitted curve, though single readings scatter.

The record followed here is PubChem BioAssay (NCATS).
Potency is the fitted concentration of half-maximal effect.

The first test deals with AA1029. Description: qHTS profiling for inhibitors of Plasmodium falciparum proliferation (AID 504749). Note: nearly all actives have a fitted effect of over 60% in size. As to conditions: P. falciparum in erythrocytes, SYBR Green DNA, 72 h; series mostly up to 28.7 µM. The procedure, abridged: (§1)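 Readout was DNA-dye fluorescence from lysed cultures, ex 485/em 535 nm. Parasitized red cells had grown 72 h with compound; data scaled between 0.29 uM artemisinin and DMSO wells and corrected using vehicle-only plates.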
On the technique in general: Quantitative high-throughput screening tests each substance at several concentrations.
With `CC(=O)O[C@]1(C(C)=O)CC[C@H]2[C@@H]3C=C(Cl)C4=CC(=O)CC[C@]4(C)[C@H]3CC[C@@]21C`, the Potency was 11.2 µM (active).

Take `CC(C)(C)CC(C)(C)c1ccc(O)c(-n2nc3ccccc3n2)c1`: the Potency is 12.6 µM (active).

Regarding `COc1ccc(C(Cl)=C(c2ccc(OC)cc2)c2ccc(OC)cc2)cc1`, the Potency was 6.31 µM (active).

As for `CC1=C(C(=O)O)N2C(=O)[C@@H](NC(=O)[C@H](N)c3ccccc3)[C@H]2SC1`, the Potency result is “inactive”.

Turning to `CN(CCCN1c2ccccc2CCc2ccccc21)CC(=O)c1ccc(Cl)cc1`, the Potency was 7.94 µM (active).

On to `COc1cc(N)c(Cl)cc1C(=O)NC1CCN(Cc2ccccc2)CC1`, for which the Potency result is “inactive”.

In the case of `CC[N+](C)(CC)CCOC(=O)C(O)(c1ccccc1)C1CCCCC1` (stereo not drawn), the Potency entry was “inactive”.

Turning to `CCCN(CCc1cccs1)[C@H]1CCc2c(O)cccc2C1`, the Potency was 5.01 µM (active).

Take `CC(C)(Cc1c[nH]c2ccccc12)NCC(O)COc1ccccc1C#N` (stereo not drawn): the Potency was 8.91 µM (active).

As to `C[N+]1(C)CCC(=C(c2ccccc2)c2ccccc2)CC1`, the Potency result was “inactive”.

Take `O=C1C(O)=C(O)C(=O)C(O)=C1O`: the Potency entry was “inactive”.

In the case of `CCCCCCCCCCCCOCCOCCOCCOCCOCCOCCOCCOCCOCCO`, the Potency result was “inactive”.

`CN1CCc2cccc3c2[C@H]1Cc1ccc(O)c(O)c1-3`: the Potency was 8.91 µM (active).

Regarding `Oc1ccc(Cl)cc1Cc1cc(Cl)ccc1O`, the Potency is 10 µM (active).

For the compound `CCN(CC)CCOC(=O)C1(c2ccccc2)CCCC1`, the Potency was 0.01 µM (active).

Turning to `COc1ccc(C(=O)c2ccccc2O)c(O)c1`, the Potency result is “inactive”.

For the compound `CCNC(=O)/C=C/c1cccc(Br)c1`, the Potency result is “inactive”.

The test system of a further test is AS120. The description is as above. As to conditions: P. falciparum in erythrocytes, SYBR Green DNA, 72 h; series mostly up to 28.7 µM. The procedure, abridged: as §1
As to `CC(=O)O[C@]1(C(C)=O)CC[C@H]2[C@@H]3C=C(Cl)C4=CC(=O)CC[C@]4(C)[C@H]3CC[C@@]21C`, the Potency was 11.2 µM (active).

In the case of `COc1ccc(C(Cl)=C(c2ccc(OC)cc2)c2ccc(OC)cc2)cc1`, the Potency is 3.55 µM (active).

`CN1CCC[C@@H]1CCO[C@](C)(c1ccccc1)c1ccc(Cl)cc1`: the Potency result is “inactive”.

Take `CC1=C(C(=O)O)N2C(=O)[C@@H](NC(=O)[C@H](N)c3ccccc3)[C@H]2SC1`: the Potency result is “inactive”.

For the compound `CN(CCCN1c2ccccc2CCc2ccccc21)CC(=O)c1ccc(Cl)cc1`, the Potency was 12.6 µM (active).

On to `O=C(NC1CCN(CCc2c[nH]c3ccccc23)CC1)c1ccccc1`, for which the Potency result is “inactive”.

`O=C(CN1CCN(Cc2ccc3c(c2)OCO3)CC1)N1c2ccccc2Sc2ccccc21`: the Potency is 10 µM (active).

As to `Cn1c(=O)c2[nH]c(Br)nc2n(C)c1=O`, the Potency result was “inactive”.

For the compound `COc1cc(N)c(Cl)cc1C(=O)NC1CCN(Cc2ccccc2)CC1`, the Potency entry was “inactive”.

Turning to `CC[N+](C)(CC)CCOC(=O)C(O)(c1ccccc1)C1CCCCC1` (stereo not drawn), the Potency entry is “inactive”.

Regarding `CCCN(CCc1cccs1)[C@H]1CCc2c(O)cccc2C1`, the Potency is 7.08 µM (active).

As for `Cc1ccc2c(Br)cc(Br)c(O)c2n1`, the Potency was 8.91 µM (active).

`C[N+]1(C)CCC(=C(c2ccccc2)c2ccccc2)CC1`: the Potency entry was “inactive”.

With `O=C1C(O)=C(O)C(=O)C(O)=C1O`, the Potency entry was “inactive”.

Turning to `CC(C)[N+](C)(C)CC(O)COc1cccc2ccccc12` (stereo not drawn), the Potency entry was “inactive”.

In the case of `CN1CCc2cccc3c2[C@H]1Cc1ccc(O)c(O)c1-3`, the Potency was 7.94 µM (active).

For the compound `Oc1ccc(Cl)cc1Cc1cc(Cl)ccc1O`, the Potency is 7.08 µM (active).

For `CCN(CC)CCOC(=O)C1(c2ccccc2)CCCC1`, the Potency entry is “inactive”.

In the case of `Oc1c(Cl)cc(Cl)c(Cl)c1Cc1c(O)c(Cl)cc(Cl)c1Cl`, the Potency is 11.2 µM (active).

`COc1ccc(C(=O)c2ccccc2O)c(O)c1`: the Potency was 3.98 µM (active).

With `CCNC(=O)/C=C/c1cccc(Br)c1`, the Potency entry is “inactive”.
